Our source for the z-score and composite z-score values is PubChem BioAssay.

Test [1] in a line: optical density shifts of acrAB sulA E. coli – strain DRC41, OD650, 48 h, E. coli filamentation inducer project, primary screen (AID 1152).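 Also: E. coli MC1000 strain DRC41 lacking acrAB efflux pump and sulA.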 Conditions: higher = more signal, called active from +8 up or from −8 down.
The nature of test [2]: probe aLefty1 binding on compound microarray – biochemical, small-molecule microarray, 635/667 nm fluorescence, primary screen (AID 1153).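 Also: score merges spot fluorescence with signal-to-noise ratio from the scanned slide images.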 As to conditions: higher = more signal.
The nature of test [3]: plasmodial surface anion channel blockers, osmotic lysis – cell-based, P. falciparum Indochina, OD700, 1 h, primary screen (AID 1154). Conditions: P. falciparum Indochina infected RBC osmotic lysis, higher = more signal, called active from +8 up or from −8 down.
A short description of test [4]: plasmodial surface anion channel blockers, osmotic lysis – cell-based, P. falciparum Indochina, OD700, 2 h, primary screen (AID 1155).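 Also: lysis reports solute entry through the parasite surface anion channel PSAC.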 Conditions: P. falciparum Indochina infected erythrocytes, higher = more signal, called active from +8 up or from −8 down.
A short description of test [5]: changes in parasitized red cell lysis, either direction – P. falciparum Indochina, OD700, 3 h, PSAC antagonist project, primary screen (AID 1156). Conditions: P. falciparum-infected erythrocytes, osmotic lysis, higher = more signal, called active from +8 up or from −8 down.
Test [6] is described as follows: plasmodial surface anion channel blockers, osmotic lysis – cell-based, P. falciparum Indochina, OD700, 18 h, primary screen (AID 1157). Conditions: P. falciparum Indochina infected erythrocytes, osmotic lysis OD700, 18 h; higher = more signal, called active from +8 up or from −8 down.
Test [7] can be described thus: S6 kinase pathway phospho-S6 level changes – cell-based, A549, cytoblot, luminescence, serum-stimulated, primary screen (AID 1158).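 Also: serum-stimulated A549 lung adenocarcinoma cells; signal is phosphorylated S6 detected by cytoblot immunostaining with HRP secondary.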 As to conditions: 5 h, higher = more signal.
The target in test [8] is NADPH oxidase 2 (Homo sapiens) (UniProt P04839). The test can be described thus: compounds shifting NOX2 Amplex Red fluorescence – cell-based, HEK293-NOX2, PMA-stimulated, NOX inhibitor project, primary screen (AID 1159). Also: test concentration not given here. Conditions: 45 min, higher = more signal, called active from +8 up or from −8 down.
Sequence of NADPH oxidase 2 (Homo sapiens) (P04839 whole entry, looked up): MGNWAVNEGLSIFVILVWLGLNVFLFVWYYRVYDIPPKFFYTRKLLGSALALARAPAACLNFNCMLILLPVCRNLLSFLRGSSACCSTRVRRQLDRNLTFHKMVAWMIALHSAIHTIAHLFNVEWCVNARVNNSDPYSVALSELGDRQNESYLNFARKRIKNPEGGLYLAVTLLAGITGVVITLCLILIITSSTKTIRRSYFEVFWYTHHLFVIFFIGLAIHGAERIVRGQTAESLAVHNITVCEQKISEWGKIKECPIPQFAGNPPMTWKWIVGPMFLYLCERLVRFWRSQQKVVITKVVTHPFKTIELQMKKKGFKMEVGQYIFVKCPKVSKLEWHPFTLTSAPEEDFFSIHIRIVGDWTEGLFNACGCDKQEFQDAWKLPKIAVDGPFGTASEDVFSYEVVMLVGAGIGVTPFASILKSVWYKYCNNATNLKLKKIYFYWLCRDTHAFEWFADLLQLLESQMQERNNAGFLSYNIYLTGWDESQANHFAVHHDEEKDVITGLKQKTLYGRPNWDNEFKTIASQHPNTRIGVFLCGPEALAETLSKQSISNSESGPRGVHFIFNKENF
Test [9] deals with NADPH oxidase 4 (Homo sapiens) (UniProt Q9NPH5). The test can be described thus: compounds shifting NOX4 Amplex Red fluorescence – cell-based, HEK293-NOX4, tetracycline-induced, NOX inhibitor project, primary screen (AID 1160). Conditions: HEK293-NOX4, Amplex Red H2O2 fluorescence, 45 min; higher = more signal, called active from +8 up or from −8 down.
Sequence of NADPH oxidase 4 (Homo sapiens) (Q9NPH5 whole entry, looked up): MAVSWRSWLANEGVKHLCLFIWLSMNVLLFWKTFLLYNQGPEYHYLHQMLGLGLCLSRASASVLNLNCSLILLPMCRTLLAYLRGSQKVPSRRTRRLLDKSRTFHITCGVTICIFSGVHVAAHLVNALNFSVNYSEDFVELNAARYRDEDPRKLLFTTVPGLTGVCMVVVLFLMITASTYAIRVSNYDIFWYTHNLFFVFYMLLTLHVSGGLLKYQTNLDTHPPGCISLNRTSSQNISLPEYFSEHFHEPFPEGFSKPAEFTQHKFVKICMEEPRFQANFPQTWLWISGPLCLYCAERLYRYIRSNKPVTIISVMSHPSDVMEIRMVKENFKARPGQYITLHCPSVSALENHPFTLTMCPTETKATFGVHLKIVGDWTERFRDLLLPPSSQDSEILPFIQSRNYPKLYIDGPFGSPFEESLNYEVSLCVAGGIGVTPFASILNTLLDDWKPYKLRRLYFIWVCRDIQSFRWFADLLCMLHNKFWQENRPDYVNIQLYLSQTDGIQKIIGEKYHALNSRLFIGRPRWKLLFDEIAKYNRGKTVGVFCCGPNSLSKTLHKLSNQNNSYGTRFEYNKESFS
In test [10] the target is NADPH oxidase 5 (Homo sapiens) (UniProt Q96PH1). The test can be described thus: compounds shifting NOX5 Amplex Red fluorescence – cell-based, HEK293-NOX5, NOX inhibitor project, primary screen (AID 1161). Conditions: HEK293-NOX5, ionomycin, 45 min, higher = more signal.
Sequence of NADPH oxidase 5 (Homo sapiens) (Q96PH1 whole entry, looked up): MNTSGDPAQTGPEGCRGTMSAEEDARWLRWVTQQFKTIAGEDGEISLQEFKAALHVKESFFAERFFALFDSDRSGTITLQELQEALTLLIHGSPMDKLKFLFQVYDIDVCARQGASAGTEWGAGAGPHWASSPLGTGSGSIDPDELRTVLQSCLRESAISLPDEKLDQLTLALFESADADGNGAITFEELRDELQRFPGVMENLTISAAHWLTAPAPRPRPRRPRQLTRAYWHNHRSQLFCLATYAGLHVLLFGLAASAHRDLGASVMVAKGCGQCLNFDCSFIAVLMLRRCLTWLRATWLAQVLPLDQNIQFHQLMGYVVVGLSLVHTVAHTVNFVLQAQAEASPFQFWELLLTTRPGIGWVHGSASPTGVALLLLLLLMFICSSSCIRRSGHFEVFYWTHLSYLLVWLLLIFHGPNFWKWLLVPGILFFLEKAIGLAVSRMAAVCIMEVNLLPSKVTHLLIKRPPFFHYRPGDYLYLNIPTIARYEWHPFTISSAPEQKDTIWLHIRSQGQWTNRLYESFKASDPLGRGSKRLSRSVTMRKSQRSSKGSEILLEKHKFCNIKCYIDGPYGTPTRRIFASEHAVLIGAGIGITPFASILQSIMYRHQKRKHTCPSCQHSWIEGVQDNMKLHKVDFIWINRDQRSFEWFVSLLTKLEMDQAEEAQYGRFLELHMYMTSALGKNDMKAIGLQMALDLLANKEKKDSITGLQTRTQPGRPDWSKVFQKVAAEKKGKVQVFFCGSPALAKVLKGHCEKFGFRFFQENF
A short description of test [11]: compound effects on lung adenocarcinoma cell viability – A549, calcein-AM fluorescence, 48 h, basal, profiling panel (AID 1162). Also: test concentration not given here. As to conditions: higher = more signal.
Test [12] can be described thus: compound effects on differentiated 3T3-L1 adipocyte viability – cell-based, 3T3-L1 adipocytes, calcein-AM fluorescence, 48 h, basal, profiling panel (AID 1163). Also: test concentration not given here. Conditions: 3T3-L1 adipocytes viability, higher = more signal.
Test [13] in a line: compound effects on hepatocellular carcinoma cell viability – HepG2, calcein-AM fluorescence, 48 h, basal, profiling panel (AID 1164). Also: test concentration not given here. Conditions: higher = more signal.
Test [14] is described as follows: compound effects on multiple myeloma cell viability – MM1S, calcein-AM fluorescence, 48 h, basal, profiling panel (AID 1165). Also: test concentration not given here. Conditions: higher = more signal.
Test [15] is described as follows: calcein-AM signal in unstimulated myeloma cells – cell-based, calcein-AM fluorescence, 48 h, PK04 Diversity Set, profiling panel (AID 1166).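 Also: cells grown under basal conditions without added stimulus; test concentration not given here.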 Conditions: RPMI8226 myeloma viability, higher = more signal.
Test [16] is described as follows: JC-1 mitochondrial signal, unstimulated HepG2 cells – cell-based, JC-1 fluorescence, 24 h, 100 nL compound, profiling panel (AID 1167). Also: test concentration not given here. Conditions: HepG2 mitochondrial potential, higher = more signal.
Test [17] can be described thus: JC-1 mitochondrial signal, unstimulated adipocytes – cell-based, JC-1 fluorescence, 3T3-L1 adipocytes, 24 h, 100 nL compound, profiling panel (AID 1168). Also: test concentration not given here. As to conditions: JC-1 mitochondrial fluorescence, higher = more signal, called active from +8 up or from −8 down.
Test [18] is described as follows: JC-1 mitochondrial signal, unstimulated myeloma cells – cell-based, JC-1 fluorescence, RPMI8226, 24 h, 100 nL compound, profiling panel (AID 1169). Also: test concentration not given here. As to conditions: JC-1 mitochondrial potential fluorescence, higher = more signal.
A short description of test [19]: JC-1 mitochondrial signal, unstimulated MM1S myeloma – cell-based, JC-1 fluorescence, 24 h, 100 nL compound, profiling panel (AID 1170). Also: test concentration not given here. As to conditions: MM1S mitochondrial potential, higher = more signal.
The nature of test [20]: resazurin metabolic signal in A549 cells – cell-based, resazurin fluorescence, 24 h, PK04 Diversity Set, profiling panel (AID 1171). Also: test concentration not given here. Conditions: A549 viability, higher = more signal, called active from +8 up or from −8 down. Background: Resazurin is reduced to fluorescent resorufin, in cell work by metabolically active cells.

Activity calls are given as the source filed them.

Regarding `CC(C)NC(=O)[C@@]1(C)c2ccccc2C(=O)N(C(C)C)[C@H]1c1ccc(CO)cc1`, the z-score in test [1] was -0.508 (inactive); in [3], 1.21 (inactive); in [4] it was 0.547 (inactive); in [5], 0.702 (inactive); in test [6], 0.255 (inactive); in test [7] it was 0.0605. Further, the z-score in test [8] was -0.0231 (inactive); in test [9] it was 0.375 (inactive); in [10], 0.222; in test [11] it was -0.619; in test [12], 0.545; in test [13], -0.335. The z-score in test [14] is 0.608; in test [15], 0.0593; in test [16], 0.313; in [17] it was -0.527 (inactive); in test [18], 0.713; in test [19] it was 1.32. Further, the z-score in [20] was -0.271 (inactive). In addition, the composite z-score in test [2] is -0.0699.
Regarding `COCCOC(=O)N1C(=O)[C@@]2(c3ccccc31)[C@H](c1ccc(OCCO)cc1)N1[C@H](c3ccccc3)[C@H](c3ccccc3)OC(=O)[C@H]1[C@@H]2C(=O)Nc1nc2ccccc2s1`, the z-score is 0.269 (inactive) in test [1]; 4.55 (inactive) in test [3]; 2.02 (inactive) in test [4]; -0.214 (inactive) in test [5]; 1.74 (inactive) in test [6]; -0.381 in test [7]. Moreover, the z-score in test [8] is 1.13 (inactive); in [9], 1.17 (inactive); in test [10], 1.28; in test [11], -1.38; in [12], 0.73; in test [13], -1.18. The z-score in test [14] is -1.15; in test [15], -1.57; in test [16], -3.4; in [17], 0.576 (inactive); in test [18], -1.09; in [19] it was -1.36. In [20], the z-score is 0.294 (inactive). The composite z-score in [2] came out at 0.071.
Take `COCCCNC(=O)[C@@]1(Sc2ccc(C)cc2)CC(=O)N(Cc2cc(C(F)(F)F)cc(C(F)(F)F)c2)[C@@H]1c1ccc(CO)cc1`: the z-score in test [1] is 0.154 (inactive); in [3], 0.603 (inactive); in test [4], 0.591 (inactive); in [5], 1.03 (inactive); in [6] it was 0.302 (inactive); in [7] it was -0.103. Moreover, the z-score was 0.242 (inactive) in test [8]; 0.521 (inactive) in [9]; 0.581 in test [10]; 0.285 in [11]; -0.515 in [12]; 0.584 in test [13]. Moreover, the z-score in test [14] is 1.35; in test [15], 1.42; in test [16], 0.967; in [17], 0.895 (inactive); in [18] it was 0.786; in [19], -0.422. Also, the z-score in [20] is -1.07 (inactive). In addition, the composite z-score in test [2] is -0.0559.
Take `O=C(O)[C@]1(Cc2ccccc2)N=C(c2ccc(OCCCO)cc2)O[C@@H]1c1ccccc1`: the z-score was 0.585 (inactive) in test [1]; 5.03 (inactive) in test [3]; -0.125 (inactive) in test [4]; -1.2 (inactive) in test [5]; 0.0743 (inactive) in test [6]; -0.174 in [7]. The z-score is 0.26 (inactive) in test [8]; 0.674 (inactive) in [9]; 0.914 in test [10]; 1.07 in test [11]; -1.44 in test [12]; 0.493 in test [13]. Further, the z-score in test [14] is 0.427; in test [15], 0.261; in test [16], -0.121; in [17] it was 0.766 (inactive); in [18] it was -0.833; in test [19], -0.38. Besides, the z-score in test [20] is 0.455 (inactive). The compound also came in with a composite z-score in test [2] of 0.104.
For the compound `O=C(CS)NCCCCCCNC(=O)[C@H]1C[C@H]2C(=O)N[C@@H](Cc3ccccc3)C(=O)N2[C@H]1c1cccc(OCCO)c1`, the z-score in [1] was -0.405 (inactive); in test [3], 6 (inactive); in [4] it was 0.988 (inactive); in test [5], -0.228 (inactive); in test [6] it was 0.351 (inactive); in [7] it was 0.882. The z-score was 1.76 (inactive) in [8]; 0.441 (inactive) in [9]; -0.135 in test [10]; 0.0757 in test [11]; -0.154 in test [12]; 0.77 in test [13]. Also, the z-score in test [14] was 0.306; in test [15], 0.895; in test [16], -0.394; in [17] it was 0.0403 (inactive); in test [18] it was -0.309; in test [19], -1.12. Further, the z-score in [20] was 0.311 (inactive). The compound also returned a composite z-score in test [2] of 0.269.
`COc1ccc([Si](C)(C)[C@H]2[C@H](CCO)O[C@@]3(C(=O)N(Cc4cccc(N5CCCCC5=O)c4)c4ccccc43)[C@@H]2C)cc1`: the z-score in test [1] was -0.205 (inactive); in test [3], 5.16 (inactive); in test [4], 1.94 (inactive); in test [5] it was 0.558 (inactive); in test [6] it was 1.38 (inactive); in test [7], 0.781. Besides, the z-score in test [8] is -5.46 (inactive); in test [9], -1.46 (inactive); in [10] it was 0.189; in test [11], -1.38; in test [12], -0.865; in test [13] it was -4.36. Besides, the z-score in test [14] is -2.73; in [15], -4.35; in test [16], -1.59; in test [17], 0.0395 (inactive); in test [18], -1.1; in test [19], -2.09. In addition, the z-score in test [20] was -2.95 (inactive). Besides, in test [2], the composite z-score turned out to be 0.102.
Regarding `CN(C)C(=O)[C@@]1(Cc2ccccc2N=[N+]=[N-])COC(c2ccc(OCCCO)cc2)=N1`, the z-score was 1.92 (inactive) in test [1]; 26.3 (active) in test [3]; 6.99 (inactive) in [4]; 3.43 (inactive) in test [5]; 1.23 (inactive) in test [6]; 0.685 in test [7]. The z-score is -1.99 (inactive) in test [8]; -0.103 (inactive) in [9]; -1.82 in test [10]; 1.69 in test [11]; -0.541 in [12]; 1.32 in test [13]. For the same compound, the z-score in [14] is -0.257; in test [15] it was 0.192; in [16], 1.4; in test [17], 0.0922 (inactive); in test [18], -0.934; in test [19], -1.23. Also, the z-score in test [20] is 0.325 (inactive). Further, the composite z-score in test [2] is -0.781.
On to `C[C@@H]1ON(c2ccc(C(=O)OC(C)(C)C)cc2)[C@H](c2ccc(Br)cc2)[C@H]1C(=O)N1C(=O)OC[C@H]1Cc1ccccc1`, for which the z-score is 0.351 (inactive) in test [1]; 0.393 (inactive) in test [3]; 0.358 (inactive) in [4]; -0.65 (inactive) in [5]; 0.428 (inactive) in test [6]; 0.479 in test [7]. The z-score in [8] was -0.495 (inactive); in test [9], 0.0298 (inactive); in test [10] it was 0.191; in [11], 0.136; in test [12], 0.393; in [13] it was 0.889. For the same compound, the z-score in test [14] was -0.486; in test [15], -0.403; in [16], 0.401; in test [17], -0.728 (inactive); in test [18] it was -1.1; in [19], 0.24. In addition, the z-score in test [20] was 1.23 (inactive). The same compound yielded a composite z-score in [2] of -0.0241.
Regarding `NC(=O)N1C(=O)C2C(C1=O)C1C=C(c3ccc(CO)cc3)C2C(C2CC2)N1Cc1sc2ccccc2c1Cl` (stereo not given), the z-score was 0.421 (inactive) in test [1]; 17.8 (active) in test [3]; 3.88 (inactive) in test [4]; 0.777 (inactive) in [5]; 1.39 (inactive) in test [6]; -0.436 in [7]. Besides, the z-score in test [8] is 2.51 (inactive); in [9] it was -0.148 (inactive); in test [10], -0.568; in [11] it was 0.965; in test [12] it was 0.21; in test [13], 0.197. Also, the z-score in test [14] was -3.27; in [15] it was -3.61; in [16] it was 0.159; in test [17], 0.189 (inactive); in test [18], -0.65; in [19], -0.311. Besides, the z-score in test [20] is -0.207 (inactive). In [2], this compound registered a composite z-score of 0.317.
